Source: PubChem BioAssay (EPA / NIEHS)
“And” between values parts separate entries of the source, which are not always exact repeats. Equal values may be shown once. Records with an inconclusive call do not appear. A structure can be active in one record and inactive in another. The source made the active and inactive calls. The calls were made as follows, unless noted: active = hit-call score of the fitted dose curve at least 0.9, where 1 is the maximum; inactive = score below 0.9.

How the values were obtained:
[1] = TOX21_p53_BLA_p2_viability: Viability Assessment in the Tox21 HCT-116 p53 Agonism Beta-lactamase Assay, Phase 2 (AID 2283591; active = hit-call score of the fitted dose curve at least 0.9, where 1 is the maximum;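 also: actives lower the ATP signal meaning cytotoxicity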)
How it was run: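 HCT-116 p53-bla cells (4000/well) rested 5 h at 37C, then received compounds in DMSO (217-fold dilution) for 16 h at 37C, 5% CO2. After the CCF4 read, CellTiter-Glo was added; ATP luminescence was read after 30 min at room temperature.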

[2] = biological target: Cellular tumor antigen p53 (Homo sapiens) (UniProt P04637); assay: TOX21_p53_BLA_p2_ratio: Tox21 HCT-116 p53 Agonism Beta-lactamase Assay, Ratio, Phase 2 (AID 2283592; active = hit-call score of the fitted dose curve at least 0.9, where 1 is the maximum)
How it was run: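 An inducible beta-lactamase reporter in HCT116 cells signals p53 pathway activation. After 16 h chemical exposure at 37C, cells load CCF4-AM substrate for 2 h at room temperature; activity is the cleaved/uncleaved emission ratio relative to DMSO.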

[3] = TOX21_p53_BLA_p3_viability: Viability Assessment in the Tox21 HCT-116 p53 Agonism Beta-lactamase Assay, Phase 3 (AID 2283593; active = hit-call score of the fitted dose curve at least 0.9, where 1 is the maximum;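 also: cells exposed to compound for 16 h before reading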)
How it was run: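 HCT-116 cells (4000/well) rested 5 h at 37C, then got DMSO compounds by pin tool (217-fold dilution) for 16 h at 37C, 5% CO2. After the bla read, CellTiter-Glo was added and luminescence read at 30 min, room temperature.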

[4] = biological target: Cellular tumor antigen p53 (Homo sapiens) (UniProt P04637); assay: TOX21_p53_BLA_p3_ratio: Tox21 HCT-116 p53 Agonism Beta-lactamase Assay, Ratio, Phase 3 (AID 2283596; active = hit-call score of the fitted dose curve at least 0.9, where 1 is the maximum)
How it was run: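 HCT116 p53-bla cells (4000/well) given compound in DMSO (217-fold dilution) after 5 h, incubated 16 h at 37C. CCF4-AM substrate 2 h at room temperature; 460/530 nm emission ratio, gain fitted against DMSO.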

[5] = biological target: Cellular tumor antigen p53 (Homo sapiens) (UniProt P04637); assay: TOX21_p53_BLA_p5_ratio: Tox21 HCT-116 p53 Agonism Beta-lactamase Assay, Ratio, Phase 5 (AID 2283599; active = hit-call score of the fitted dose curve at least 0.9, where 1 is the maximum)
How it was run: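 HCT-116 cells carrying a p53-inducible beta-lactamase reporter were seeded at 4000 cells/well and dosed after 5 h with compound in DMSO (217-fold dilution). After 16 h at 37C, CCF4-AM substrate was added for 2 h, and the 460/530 nm emission ratio was scored as gain-of-signal versus DMSO.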

[6] = TOX21_p53_BLA_p5_viability: Viability Assessment in the Tox21 HCT-116 p53 Agonism Beta-lactamase Assay, Phase 5 (AID 2283600; active = hit-call score of the fitted dose curve at least 0.9, where 1 is the maximum)
How it was run: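 Counter-readout for cytotoxicity: ATP-dependent luminescence from CellTiter-Glo, read in the beta-lactamase wells after 30 min at RT, following a 16 h compound exposure at 37C.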

[7] = CCTE_Shafer_MEA_dev_firing_rate_mean: CCTE's Neural Network Formation Assay for Mean Firing Rate, Shafer Lab (AID 2284031)
How it was run: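 Developing rat cortical networks on MEA plates undergo 12-day compound exposure. Firing frequency, averaged across active electrodes, is integrated as area under the curve over four recording days, referenced to DMSO.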

[8] = CCTE_Shafer_MEA_dev_per_burst_spike_percent: CCTE's Neural Network Formation Assay for Percent of Spikes in a Burst, Shafer Lab (AID 2284032);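 as to AC50: fitted as a decrease in burst spike percentage below DMSO baseline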
How it was run: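 Rat primary cortical neurons on 16-electrode MEA wells, dosed from plating day 0 for 12 days with renewal on DIV 5 and 9; spikes-in-bursts percentage averaged over bursting electrodes, collapsed as AUC across days 5, 7, 9, 12; loss direction versus DMSO.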

[9] = CCTE_Shafer_MEA_dev_active_electrodes_number: CCTE's Neural Network Formation Assay for Number of Active Electrodes, Shafer Lab (AID 2284040; active = hit-call score of the fitted dose curve at least 0.9, where 1 is the maximum;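 also: potency for loss of active electrodes versus DMSO so lower counts are hits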)
How it was run: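 Rat cortical primary cultures, 1.5 x 10^5 cells/well, PEI-coated MEA, laminin drop. Continuous exposure DIV 0–12; full media/compound change DIV 5, 9. Readout: electrodes with mean firing ≥5 spikes/min; AUC across days; loss vs DMSO.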

[10] = CCTE_Shafer_MEA_dev_burst_rate: CCTE's Neural Network Formation Assay for Burst Rate, Shafer Lab (AID 2284042)
How it was run: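 Rat primary cortical cultures on PEI/laminin MEA; compound from plating, re-dosed at DIV 5, 9 media change. Single-electrode bursts/recording length, well mean of active electrodes; AUC over DIV 5–12 recordings; loss-of-signal vs DMSO.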

[11] = CCTE_Shafer_MEA_dev_bursting_electrodes_number: CCTE's Neural Network Formation Assay for Number of Bursting Electrodes, Shafer Lab (AID 2284043; active = hit-call score of the fitted dose curve at least 0.9, where 1 is the maximum;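 also: potency is for loss of bursting electrodes relative to DMSO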)
How it was run: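 Primary rat cortical neurons were cultured on PEI-coated 48-well MEA plates (16 electrodes/well) and exposed from plating through day 12, with compound renewed at feeds on DIV 5 and 9. Electrodes bursting ≥1 per 2 min were counted on DIV 5, 7, 9, 12; trapezoidal AUC taken.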

[12] = CCTE_Shafer_MEA_dev_per_burst_interspike_interval: CCTE's Neural Network Formation Assay for Burst Interspike Interval, Shafer Lab (AID 2284044);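 also: mean spike spacing inside bursts as AUC over recordings on days 5 7 9 12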
How it was run: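 Developmental network-formation MEA in primary rat cortical cultures with exposure spanning days 0–12. Within-burst ISI is averaged per well and integrated across recording days by area under the curve, with DMSO as negative control baseline.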

[13] = CCTE_Shafer_MEA_dev_burst_duration_mean: CCTE's Neural Network Formation Assay for Mean Burst Duration, Shafer Lab (AID 2284045)
How it was run: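 Primary rat cortical neurons on PEI-coated 16-electrode MEA wells, exposed from plating through day 12 with compound renewed at DIV 5 and 9; spontaneous activity recorded days 5, 7, 9, 12. Well-mean burst duration collapsed as trapezoidal AUC, fitted for loss versus DMSO.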

[14] = CCTE_Shafer_MEA_dev_interburst_interval_mean: CCTE's Neural Network Formation Assay for Mean Interburst Interval, Shafer Lab (AID 2284046);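 also: well-mean interburst interval of bursting electrodes as AUC over four recording days; curve fitted for decrease in interburst interval relative to DMSO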
How it was run: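 Rat cortical neurons, 1.5 x 10^5 cells/well, 48-well MEA; compound from day 0 through DIV 12, media and treatment renewed DIV 5/9. Recordings DIV 5, 7, 9, 12; well-mean interburst interval → trapezoidal AUC, loss direction vs DMSO.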

[15] = CCTE_Shafer_MEA_dev_inter_network_spike_interval_mean: CCTE's Neural Network Formation Assay for Mean Inter-network Spike Interval, Shafer Lab (AID 2284047)
How it was run: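 Primary rat cortical neurons on PEI-coated 48-well MEAs (16 electrodes/well) were exposed from plating day 0 to DIV 12, with dosing renewed at DIV 5 and 9. Recordings at DIV 5, 7, 9, 12 were collapsed by trapezoidal AUC, loss-of-signal fit vs DMSO.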

[16] = CCTE_Shafer_MEA_dev_network_spike_number: CCTE's Neural Network Formation Assay for Number of Network Spikes, Shafer Lab (AID 2284048);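 also: synchronized bursts across electrodes counted on days 5 7 9 12 and integrated as AUC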
How it was run: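 Primary rat cortical neurons were seeded at 1.5 x 10^5 cells/well on PEI-coated 16-electrode MEA wells with laminin, exposed from plating day 0, compound renewed at DIV 5 and 9. Network spikes were recorded on days 5, 7, 9, 12 and summarized as trapezoidal AUC versus DMSO.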

[17] = CCTE_Shafer_MEA_dev_spike_duration_mean: CCTE's Neural Network Formation Assay for Mean Spike Duration, Shafer Lab (AID 2284051);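 also: mean network spike duration pooled as area under curve over DIV 5 to 12 recordings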;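 as to AC50: potency for a decrease in mean network spike duration versus DMSO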
How it was run: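 Rat cortical primary cultures, 48-well MEA (16 electrodes/well); compound from plating, renewed DIV 5, 9. Network spike duration (AxIS adaptive detector) recorded DIV 5/7/9/12, combined as trapezoidal AUC; loss direction vs DMSO.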

[18] = CCTE_Shafer_MEA_dev_network_spike_duration_std: CCTE's Neural Network Formation Assay for Standard Deviation of Network Spike Duration, Shafer Lab (AID 2284052);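 also: area under curve of spike duration SD across recording days 5 to 12; hits are decreases in network spike duration SD versus DMSO vehicle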
How it was run: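 Rat cortical cultures, 1.5 x 10^5 cells/well, exposed continuously from plating to DIV 12 with media/compound renewal at DIV 5, 9. Spontaneous activity recorded DIV 5/7/9/12, AxIS adaptive spike detector; AUC across days; negative direction vs DMSO.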

[19] = CCTE_Shafer_MEA_dev_per_network_spike_spike_number_mean: CCTE's Neural Network Formation Assay for Mean Number of Spikes in a Network Spike, Shafer Lab (AID 2284053);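 also: fitted as decrease in spikes per network spike relative to DMSO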
How it was run: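 Rat cortical primary cultures on 48-well MEA; compound from day 0, re-dosed with full media change DIV 5, 9. Recorded DIV 5, 7, 9, 12; spikes in 0.05 s window at network-spike peak ÷ total network spikes; AUC; loss vs DMSO.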

[20] = CCTE_Shafer_MEA_dev_per_network_spike_spike_percent: CCTE's Neural Network Formation Assay for Percent of Spikes in a Network Spike, Shafer Lab (AID 2284054)
How it was run: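 Primary rat cortical neurons on 16-electrode MEA wells (PEI-coated, laminin at plating), exposed from day 0 with renewal at DIV 5 and 9; spikes within 0.05 s of network-spike peaks over total spikes, AUC across days 5, 7, 9, 12.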

[21] = UKN5_HCS_SBAD2_cell_viability: Viability Assessment in the University of Konstanz (UKN) Leist Lab Neurite Outgrowth Assay in human iPSC-derived immature Dorsal Root Ganglia Neurons (UKN5) (AID 2284056)
How it was run: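 iPSC-derived immature peripheral neurons (SBAD2) seeded on Matrigel with CHIR99021, SU5402 and DAPT, dosed 1 h later for 24 h. Viability from Hoechst H-33342 and calcein-AM live staining, high-content imaging; bidirectional fit versus DMSO.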

[22] = CCTE_Shafer_MEA_dev_LDH: CCTE's Lactate Dehydrogenase Assay for Cytotoxicity in the Neural Network Formation Assay, Shafer Lab (AID 2284068; active = hit-call score of the fitted dose curve at least 0.9, where 1 is the maximum;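 also: exposure for twelve days from plating with re-dosing on DIV 5 and 9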)
How it was run: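 Rat cortical primary neurons, MEA culture; dosing day 0–12, full medium plus compound exchange DIV 5, 9. Read-out: LDH enzyme activity, spectrophotometric. DMSO = negative control/baseline; signal loss → cytotoxicity.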

[23] = UKN5_HCS_SBAD2_neurite_outgrowth: University of Konstanz (UKN) Leist Lab Neurite Outgrowth Assay in human iPSC-derived immature Dorsal Root Ganglia Neurons (UKN5) (AID 2284070); settings: actives raise or lower the signal
How it was run: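 SBAD2 neurons, 24 h compound treatment, calcein-AM neurite area via HCS imaging; DMSO baseline, gain or loss of signal.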

[24] = CCTE_Shafer_MEA_dev_mutual_information_norm: CCTE's Neural Network Formation Assay for Mutual Information Normalization, Shafer Lab (AID 2284091);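 also: mutual information between electrodes summarised as area under curve across four recording days; potency is for a decrease in mutual information relative to DMSO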
How it was run: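 Rat cortical cultures, 48-well MEA, continuous exposure DIV 0–12 with full media/compound change DIV 5 and 9. Readout: inter-electrode mutual information, AxIS adaptive spike detection; AUC across DIV 5/7/9/12 recordings; DMSO baseline, negative fitting direction.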

[25] = CCTE_Shafer_MEA_dev_correlation_coefficient_mean: CCTE's Neural Network Formation Assay for Mean Correlation Coefficient, Shafer Lab (AID 2284093);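 also: well mean pairwise spike train correlation integrated as AUC over recording days 5 to 12; potency fitted for loss of correlation relative to DMSO vehicle wells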
How it was run: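 Rat cortical cultures, 1.5 x 10^5 cells/well, dosed from day 0 for 12 days. Spontaneous spikes recorded DIV 5/7/9/12; electrode-pair correlation coefficients averaged, AUC taken. Fit in loss direction vs DMSO.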

[26] = UKN2_HCS_IMR90_neural_migration: University of Konstanz (UKN) Leist Lab Neural Crest Cell Migration Assay in human induced IMR90 Pluripotent Stem Cells (UKN2) (AID 2284204); settings: actives raise or lower the signal
How it was run: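 iPSC-derived IMR90 neural crest cells on PLO/laminin/fibronectin were seeded around silicone stoppers; after stopper removal, migration in N2-S medium with EGF and FGF ran 24 h before 24 h chemical exposure. Calcein-AM/Hoechst high-content imaging; bidirectional fit versus DMSO.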

[27] = UKN4_HCS_LUHMES_neurite_outgrowth: University of Konstanz (UKN) Leist Lab Neurite Outgrowth Assay in human LUHMES cells (UKN4) (AID 2284206); settings: actives raise or lower the signal
How it was run: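 2-day-differentiated LUHMES, 24 h cpd exposure, live calcein-AM + H-33342 stain, HCS fluorescence imaging of neurite area; DMSO = baseline, bidirectional fit.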

Measured: AC50

Chain of Cellular tumor antigen p53 (Homo sapiens) (P04637 whole entry, looked up): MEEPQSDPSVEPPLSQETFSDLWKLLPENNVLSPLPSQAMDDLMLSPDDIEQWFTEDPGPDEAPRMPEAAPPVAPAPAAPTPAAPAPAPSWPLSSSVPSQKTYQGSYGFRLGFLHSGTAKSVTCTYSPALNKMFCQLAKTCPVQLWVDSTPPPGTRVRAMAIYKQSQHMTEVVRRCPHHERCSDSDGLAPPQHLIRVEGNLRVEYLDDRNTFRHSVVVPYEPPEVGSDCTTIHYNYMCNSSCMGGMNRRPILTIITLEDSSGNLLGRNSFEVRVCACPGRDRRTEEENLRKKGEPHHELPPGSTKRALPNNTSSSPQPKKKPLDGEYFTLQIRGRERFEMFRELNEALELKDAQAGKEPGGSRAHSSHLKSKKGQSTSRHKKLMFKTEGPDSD

Brc1ccc(Oc2ccc(Br)cc2Br)c(Br)c1
inactive: [1] | [2] | [3] | [4] | [5] | [6] | [7] | [8] | [10] | [12] | [13] | [14] | [15] | [16] | [17] | [18] | [20] | [21] | [22] | [23] | [26]
active: [8] 14.2 µM | [9] 19.8 nM and 10 µM | [11] 22.5 nM and 8.36 µM | [17] 15 µM | [19] 25.4 nM and 4 µM | [20] 15.1 µM | [22] 12.3 µM | [24] 13.4 nM and 1.98 µM | [25] 92.3 nM and 4.26 µM | [27] 21.8 µM
